The list is not random: actives were taken first. Their share in the collection is about 0.83%.
NCOA1 inh: SRC1 coactivator transcriptional activity inhibitors, primary screen, cell-based, luminescence | Nuclear receptor coactivator 1 (Homo sapiens), Q15788 | HEK293 GAL4-SRC1 luciferase reporter | hit rate 0.12% among 360,000 | AID 588354, 2011 | inhibition, % at 3.6 µM;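 active = inhibition above the campaign mean plus 3 SD, with each screening campaign given its own cutoff, cut at about 60% in these data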;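 note: 0% = DMSO treated cells and 100% = gossypol at 36 µM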
NCOA2 inhibitor: inhibition of GAL4-SRC2 driven luciferase reporter, primary screen, SRC2 inhibitor project, cell-based, luminescence; Nuclear receptor coactivator 2 (Homo sapiens), Q15596; HEK293 GAL4-SRC2 luciferase reporter; inhibition, % at 9 µM; hit rate 0.17% among 370,000;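 active = inhibition above the mean inhibition of all tested compounds plus 3 SD, set per campaign, cut at about 52% in these data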;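 note: 0% = DMSO treated cells and 100% = cells given Gossypol at 36 µM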
LRH-1 inv ag: LRH-1 (NR5A2) inverse agonists, primary screen, cell-based, luminescence, HEK293T, StAR-luciferase reporter | Nuclear receptor subfamily 5 group A member 2 (Homo sapiens), O00482 | LRH-1 transfected, 24 h | inhibition, % at 3.6 µM | hit rate 0.13% among 360,000 | AID 602396, 2012;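 active = inhibition above the mean inhibition of all tested compounds plus 3 SD, cut at about 73% in these data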;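 note: 0% = DMSO wells and 100% = reporter-only cells lacking LRH-1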
Gli-Sufu antag: Gli-Sufu pathway antagonists, primary screen, luciferase luminescence, Sufu-KO-LIGHT cells, uHTS; Sufu-KO-LIGHT fibroblasts, Gli luciferase reporter luminescence; inhibition, % at 5 µM; hit rate 0.74% among 340,000;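 active = inhibition above about 55%, limit read from the data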;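 note: 0% = DMSO-treated cells and 100% = wells with medium but no cells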
NCOA3 inh: SRC3 coactivator transcriptional activity inhibitors, primary screen, cell-based, luminescence. Nuclear receptor coactivator 3 (Homo sapiens), Q9Y6Q9. hit rate 0.17% among 360,000. inhibition, % at 3.6 µM. HEK293 GAL4-SRC3 luciferase reporter;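 active = inhibition above a per-campaign cutoff, the mean of all compounds plus 3 SD, cut at about 60% in these data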;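 note: 0% = DMSO-treated cells and 100% = gossypol-treated cells at 36 µM; higher means less SRC3-driven luciferase light from the GAL4 reporter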
Target sequence (Q9Y6Q9 whole entry, looked up, the tested form may be a part): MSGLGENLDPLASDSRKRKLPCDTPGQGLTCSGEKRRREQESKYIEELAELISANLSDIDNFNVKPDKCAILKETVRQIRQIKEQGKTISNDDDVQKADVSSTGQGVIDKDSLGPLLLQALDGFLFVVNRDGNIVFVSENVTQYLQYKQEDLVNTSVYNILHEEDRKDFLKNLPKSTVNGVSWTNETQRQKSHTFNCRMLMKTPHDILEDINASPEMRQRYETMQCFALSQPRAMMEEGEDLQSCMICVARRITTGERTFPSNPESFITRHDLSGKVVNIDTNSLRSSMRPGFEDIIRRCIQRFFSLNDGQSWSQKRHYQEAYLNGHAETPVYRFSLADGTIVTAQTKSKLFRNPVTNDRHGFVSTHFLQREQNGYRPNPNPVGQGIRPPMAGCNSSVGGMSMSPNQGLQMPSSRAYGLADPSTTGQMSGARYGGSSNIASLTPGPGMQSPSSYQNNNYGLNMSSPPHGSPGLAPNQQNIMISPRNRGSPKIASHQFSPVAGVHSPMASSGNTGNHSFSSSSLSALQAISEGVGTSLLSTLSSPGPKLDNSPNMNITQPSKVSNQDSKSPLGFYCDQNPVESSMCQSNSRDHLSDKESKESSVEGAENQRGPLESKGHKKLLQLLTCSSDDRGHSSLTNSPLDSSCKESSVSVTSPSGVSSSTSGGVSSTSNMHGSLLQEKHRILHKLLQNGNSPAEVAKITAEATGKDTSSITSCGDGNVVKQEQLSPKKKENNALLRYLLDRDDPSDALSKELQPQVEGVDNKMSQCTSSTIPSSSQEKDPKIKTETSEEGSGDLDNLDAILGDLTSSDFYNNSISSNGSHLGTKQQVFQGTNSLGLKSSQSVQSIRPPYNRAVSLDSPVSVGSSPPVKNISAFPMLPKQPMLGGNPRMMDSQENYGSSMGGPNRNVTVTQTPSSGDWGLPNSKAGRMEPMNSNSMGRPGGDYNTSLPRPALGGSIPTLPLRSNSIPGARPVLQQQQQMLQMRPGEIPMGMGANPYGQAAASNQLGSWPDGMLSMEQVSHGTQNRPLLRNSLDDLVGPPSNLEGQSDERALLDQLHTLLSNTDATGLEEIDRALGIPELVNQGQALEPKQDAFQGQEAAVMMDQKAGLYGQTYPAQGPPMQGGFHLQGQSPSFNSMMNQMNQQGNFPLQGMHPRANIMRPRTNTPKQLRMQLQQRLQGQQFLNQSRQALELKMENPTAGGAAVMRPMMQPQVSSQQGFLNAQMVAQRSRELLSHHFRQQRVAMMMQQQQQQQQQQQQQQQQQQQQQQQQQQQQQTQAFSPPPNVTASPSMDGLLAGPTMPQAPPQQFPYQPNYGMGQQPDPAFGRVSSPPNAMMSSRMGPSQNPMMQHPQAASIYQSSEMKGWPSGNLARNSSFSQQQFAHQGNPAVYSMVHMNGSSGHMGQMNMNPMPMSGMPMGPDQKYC
Gli-Sufu confirm: Gli-SUFU pathway antagonists, confirmation, single concentration, luciferase luminescence, Sufu-KO-LIGHT cells | inhibition, % at 5 µM | AID 602428, 2012 | Gli luciferase reporter | hit rate 40% among 2,500 | shares compounds with Gli-Sufu antag;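 active = mean inhibition at 5 µM reaching about 45%, limit read from the data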;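 note: plate controls were DMSO-treated cells for no effect and wells lacking cells for full effect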
Gli cytotox: cytotoxicity in Sufu-KO-LIGHT cells, confirmation, cytotoxicity control for Gli-SUFU antagonist project, cell-based, ATP luminescence, single concentration; shares compounds with Gli-Sufu antag; hit rate 32% among 2,500; cytotoxicity, % at 5 µM;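 active = mean cytotoxicity at 5 µM above about 25%, limit read from the data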;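 note: cells exposed to compound overnight for roughly 16 to 18 hours; plate controls were DMSO wells with cells for no effect and medium without cells for full effect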
Wnt3a counter: Wnt3a reporter signal inhibition, confirmation, counter-screen for Gli-SUFU antagonist project, Wnt-LIGHT cells, luminescence, single concentration | shares compounds with Gli-Sufu antag | Wnt3a-driven luciferase reporter | inhibition, % at 6.25 µM | hit rate 20% among 2,500;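 active = mean inhibition above about 25%, limit read from the data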
The depositor's hits bear a star; . = no result given.

SMILES | NCOA1 inh | NCOA2 inhibitor | LRH-1 inv ag | Gli-Sufu antag | NCOA3 inh | Gli-Sufu confirm | Gli cytotox | Wnt3a counter
CC[n+]1c(/C=C/c2cc([N+](=O)[O-])ccc2O)ccc2ccccc21 | 10 | -17 | -24 | 4 | -4 | . | . | .
COC(=O)[C@]12C[C@H](CC(=O)N3CCN(C(=O)c4ccco4)CC3)C(=O)N(Cc3ccccc3)C1=C[C@H](COCc1ccccc1)O[C@@H]2C | . | -9 | . | . | . | . | . | .
C=CCN(CC#CCN(C)C(=O)c1cccn1C(=O)OC(C)(C)C)Cc1ccc(OC)cc1OC | . | 35 | . | . | . | . | . | .
Cc1ccc(CNC(=O)c2ccc(N3CCCC3=O)cc2)cc1 | 3 | -7 | -12 | 0 | 3 | . | . | .
CC(C)COc1ccc(C/C(N)=N/n2cnnc2)cc1 | -41 | 35 | 8 | 62* | 22 | 46* | 20 | 26*
CCN1/C(=C\C(=S)Nc2ccccc2)Sc2ccccc21 | -17 | -16 | 7 | 54 | 6 | 55* | 13 | -27
O=C(C[C@@H]1C/C=C\C[C@@H](NC(=O)OCC2c3ccccc3-c3ccccc32)C(=O)OC[C@@H](Cc2ccccc2)NC1=O)NCCO | 7 | 6 | -12 | 54 | 1 | 62* | 28* | -69
O=C(COC(=O)CCCSc1nc2ccccc2[nH]1)NC(=O)NC1CCCC1 | -13 | -8 | 14 | 55 | 9 | 8 | -3 | -11
COC(=O)[C@]12C[C@H](CC(=O)NCCc3ccccc3OC)C(=O)N(Cc3cccc4ccccc34)C1=C[C@H](C1CCCC1)O[C@@H]2C | . | 15 | . | . | . | . | . | .
CCN(Cc1cnn(C)c1)C(=O)c1cc(COc2ccc(F)cc2F)on1 | -29 | -25 | -20 | -9 | -24 | . | . | .
CCc1ccccc1NC(=S)N=Nc1c(O)n(C)c2ccc(S(=O)(=O)N3CCOCC3)cc12 | 0 | 2 | -8 | 66* | -11 | 48* | 19 | -25
C#CCNC(=O)C[C@H]1C[C@@]2(C(=O)OC)C(=C[C@H](C(C)(C)C)O[C@@H]2C)N(Cc2cccc3ccccc23)C1=O | . | 4 | . | . | . | . | . | .
CCCOc1nc2c(c(=O)n(C)c(=O)n2C)n1Cc1cccc2ccccc12 | 2 | -6 | 1 | 57* | 27 | 58* | 40* | 9
COc1ccc(/C(C)=N\NC(=O)c2ccco2)cc1 | . | -53 | . | . | . | . | . | .
Cc1cc(C)c(Cn2cnc(-c3ccc([N+](=O)[O-])cc3)c2)c(C)c1 | 2 | 15 | 6 | 55* | 9 | 30 | 28* | -44
CCCCC(=O)Nc1nc(C)c(-c2csc(Nc3cc(OC)ccc3OC)n2)s1 | 8 | -1 | 12 | 95* | -28 | 33 | 25 | 17
CCn1c(C)[n+](Cc2ccccc2)c2ccc(C(=O)OC)cc21 | -4 | -29 | 11 | 6 | 19 | . | . | .
C=CCN1[C@H](C)COc2cccc(F)c2S1(=O)=O | . | -1 | . | . | . | . | . | .
C/C(=N/NC(=O)c1ccoc1C)c1cccs1 | . | -46 | . | . | . | . | . | .
CCC1(C)Cc2ccccc2-c2c1c(=O)n(Cc1ccccc1)c1nnnn21 (stereo not drawn) | 2 | -3 | -4 | 75* | -1 | 28 | 3 | -1
O=C(Nc1ccc([N+](=O)[O-])cc1)Nc1ccc(OC(F)F)c(Cl)c1 | 32 | 0 | 10 | 58* | 75* | . | . | .
CC1(C)CC(=O)C2=C(C1)Nc1ccccc1NC2c1cccs1 (stereo not drawn) | 4 | -5 | 2 | 58* | 0 | 21 | 8 | -1
N#Cc1c(NC(=O)CSC2=NCCS2)sc2c1CCCC2 | -1 | 7 | -8 | -16 | 2 | . | . | .
CCNC(=O)C(=O)NCC(c1cccs1)S(=O)(=O)c1ccc(C)cc1 (stereo not drawn) | -8 | 8 | -8 | 52 | 7 | 12 | 6 | 0

Bioassay records: PubChem, several laboratories
